# Source: PubChem (Johns Hopkins Ion Channel Center)
# This is a sample that favours compounds with a hit; in the whole collection about 1.6% have one here.
# KCNQ2 inh = blocks the rat KCNQ2 potassium channel; O88943; CHO-K1 KCNQ2, FluxOR thallium flux, 20 min; stronger effect = lower value; B-score at 10 µM; 310,000 tested, 1.1% active;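 active = fluorescence ratio B-score at most minus 3 library SDs, with starting brightness B-score within 2 library SDs, cut at about -5.5 in these data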
# KCNQ2 enhance = enhances the rat KCNQ2 potassium channel | O88943 | CHO-K1 KCNQ2, FluxOR thallium flux fluorescence; stronger effect = higher value | B-score at 10 µM | 310,000 tested, 0.54% active | AID 2239;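 active = fluorescence ratio B-score at least 3 SD of library B-scores, with initial fluorescence B-score within 3 of them, cut at about 5.3 in these data; same plate scores as AID 2156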;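 also: B-score of peak minus minimum over baseline fluorescence ratio after K+ and Tl+ stimulus; positive B-score means potentiation of KCNQ2 with more thallium influx and brighter signal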
# Kir21 confirm = confirmation of mouse Kir2.1 potassium channel inhibitors; shares compounds with KCNQ2 enhance; Kir2.1-expressing cells, FluxOR thallium flux fluorescence; stronger effect = lower value; Tl flux remaining, % of negative control (stronger effect = lower value), % at 10 µM; 2,300 tested, 41% active; AID 2032;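 active = Primary-screen hit whose thallium flux fell at least 3 control SD below untreated wells in both duplicates, with normal baseline fluorescence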;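 also: 0% = blank wells without stimulus and 100% = stimulated no-compound controls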
# HEK293 Tl flux = alters thallium flux in parental HEK293 cells, Kir2.1 counter-screen | FluxOR signal as % of negative control (100 = no effect), % at 10 µM | FluxOR thallium flux fluorescence; 0% = unstimulated blank wells | shares compounds with KCNQ2 enhance | 2,300 tested, 19% active;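 active = dye signal at least 3 control SD above or below untreated wells in both duplicates, raw fluorescence within 3, either direction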;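 also: percent is based on the flux ratio of peak minus minimum fluorescence over baseline F0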
# CHO-K1 ctr = alters thallium flux in parental CHO-K1 cells, KCNQ2 counter-screen; shares compounds with KCNQ2 enhance; FluxOR thallium flux fluorescence; zero = vehicle mean+3SD, 100% = vehicle-minus-blank window; activity increase over 3SD of controls, % at 10 µM; 1,200 tested, 43% active; AID 2282;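 active = signal rise of at least 3 SD above the untreated control mean, in both duplicate wells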;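 also: counter screen of KCNQ2 potentiator hits so any rise reflects channel-independent effects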
# KCNQ1 pot spec = tests whether KCNQ2 potentiators also act on human KCNQ1 | shares compounds with KCNQ2 enhance | CHO KCNQ1 stable, FluxOR thallium flux fluorescence; beyond 3SD, as % of vehicle-control signal | activation over 3SD threshold, % at 10 µM | 1,200 tested, 28% active;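 active = fluorescence ratio rise of at least 3 SD of vehicle wells above their mean, in both replicate wells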;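 also: 0% = vehicle mean plus 3 SD and 100% = vehicle minus unstimulated blank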
# KCNQ2 pot conf = rat KCNQ2 channel potentiator confirmation. shares compounds with KCNQ2 enhance. CHO-KCNQ2 cells, FluxOR thallium flux fluorescence. potentiation, less the hit threshold, % at 10 µM. 1,200 tested, 68% active. AID 2287;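 active = fluorescence ratio rising 3 SD or more over the vehicle control mean in both replicates, plus primary screen hit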;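 also: peak minus minimum thallium fluorescence divided by baseline after K/Tl stimulus; 0% = vehicle mean plus 3 SD and 100% = vehicle minus unstimulated blank difference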
# Kir21 spec = tests whether KCNQ2 potentiators also affect mouse Kir2.1; shares compounds with KCNQ2 enhance; activity over 3SD threshold, % at 10 µM; 1,200 tested, 2% active; HEK293 Kir2.1, FluxOR thallium flux fluorescence;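 active = fluorescence ratio rise of at least 3 SD above the vehicle-control mean, seen in both replicates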;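 also: 0% = vehicle mean plus 3 SD and 100% = vehicle minus no-stimulus blank window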
# KCNQ2 W236L pot = potentiates the retigabine-insensitive rat KCNQ2 W236L mutant channel. CHO KCNQ2-W236L, automated patch clamp current. AID 2558. current increase over 3SD of negative controls (%), stronger effect = higher value, % at 25 µM. shares compounds with KCNQ2 enhance. 940 tested, 10% active;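 active = current increase at least 3 SD of the untreated controls above them in both duplicate recordings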
# Target sequence (O88943 whole entry W236L, looked up): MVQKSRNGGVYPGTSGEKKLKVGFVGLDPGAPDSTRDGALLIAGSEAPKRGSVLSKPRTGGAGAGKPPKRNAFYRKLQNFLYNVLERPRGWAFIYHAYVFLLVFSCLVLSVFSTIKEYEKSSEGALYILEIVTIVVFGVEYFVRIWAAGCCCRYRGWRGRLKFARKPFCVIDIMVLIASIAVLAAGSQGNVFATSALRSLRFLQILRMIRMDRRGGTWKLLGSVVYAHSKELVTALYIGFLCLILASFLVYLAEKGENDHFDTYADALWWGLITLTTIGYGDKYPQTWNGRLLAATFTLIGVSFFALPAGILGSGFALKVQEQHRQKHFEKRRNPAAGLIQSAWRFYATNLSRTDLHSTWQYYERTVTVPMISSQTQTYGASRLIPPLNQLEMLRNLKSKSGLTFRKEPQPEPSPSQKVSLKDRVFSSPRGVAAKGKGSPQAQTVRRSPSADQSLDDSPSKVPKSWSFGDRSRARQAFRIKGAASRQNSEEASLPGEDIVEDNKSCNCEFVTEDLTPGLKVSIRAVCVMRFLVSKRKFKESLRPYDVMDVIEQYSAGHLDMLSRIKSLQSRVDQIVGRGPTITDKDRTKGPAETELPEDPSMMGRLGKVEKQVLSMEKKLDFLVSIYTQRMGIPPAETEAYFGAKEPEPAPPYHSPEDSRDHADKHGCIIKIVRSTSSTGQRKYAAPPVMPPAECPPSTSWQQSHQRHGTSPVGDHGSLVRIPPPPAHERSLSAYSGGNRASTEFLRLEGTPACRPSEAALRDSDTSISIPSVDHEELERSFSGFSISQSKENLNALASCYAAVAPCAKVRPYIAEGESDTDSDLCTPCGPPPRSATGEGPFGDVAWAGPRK
# * marks the source's active call; other numbers are inactive results; i = inactive; . = not tested or not shown.
SMILES,KCNQ2 inh,KCNQ2 enhance,Kir21 confirm,HEK293 Tl flux,others
CC(C)N(Cc1ccccc1)S(=O)(=O)c1ccc(Cl)nc1,i,.,65.0%*,i,
N#Cc1ccc(S(=O)(=O)NCC(=O)OCC(=O)N2CCCC2=O)cc1,i,.,.,.,
O=C(CN1C(=O)CCSc2ccccc21)Nc1ccccc1,i,1.08,.,.,
Cc1cc(NC(=O)CSc2nnc(COc3cccc(C)c3C)n2Cc2ccco2)no1,i,0.07,.,.,
O=C(NC(=S)NCc1cccnc1)c1cc2ccccc2o1,i,0.85,.,.,
Cc1cc([N+](=O)[O-])nn1CC(=O)NCc1ccc(Cl)cc1,i,1.56,.,.,
O=C(NC1CCCc2ccccc21)c1cccc(Br)c1 (configuration not stated),i,.,.,.,
Clc1ccc2nc(-c3ccc(Cl)nc3)[nH]c2c1,i,6.9*,i,i,CHO-K1 ctr=-6.8;KCNQ1 pot spec=56.6*;KCNQ2 pot conf=5.7*;Kir21 spec=-16.7;KCNQ2 W236L pot=3.5%*
N=C(N)N1CCc2ccccc2C1,i,1.37,.,.,
COc1cccc2sc(Nc3nnc(-c4ccccc4Cl)o3)nc12,i,21.4*,i,379.0%*,CHO-K1 ctr=-4.9;KCNQ1 pot spec=-6.4;KCNQ2 pot conf=38.1*;Kir21 spec=-21.4;KCNQ2 W236L pot=i
O=C(NNC(=S)NC(=O)c1ccc(Br)cc1)c1ccc([N+](=O)[O-])cc1,i,0.06,.,.,
C/C(=N\O)C1(C)N(O)C(C)(C)C(c2ccco2)=[N+]1[O-] (configuration not stated),i,.,.,.,
Cc1ccc(-n2cc(CNCCCn3ccnc3C)c(-c3ccc(F)cc3)n2)cc1,i,.,60.0%*,i,
Clc1ccc(COn2c(-c3ccc(Cl)cc3)nc3ccccc32)cc1,i,.,.,.,
COc1ccc(-c2nc(-c3cccs3)c(-c3cccs3)[nH]2)cc1O,i,.,.,.,
O=C(Nc1nnc(SCc2ccc(F)cc2)s1)c1cccnc1Cl,i,.,.,.,
Cc1ccc(-c2oc3ccccc3c(=O)c2O)cc1,i,5.64*,i,162.5%*,CHO-K1 ctr=-20.6;KCNQ1 pot spec=-22.4;KCNQ2 pot conf=21.0*;Kir21 spec=-37.0;KCNQ2 W236L pot=i
O=C(O)/C=C/C(=O)N1CCN(c2cccc(Cl)c2)CC1,i,0.11,i,i,
Cc1snnc1C(=O)NC(=S)Nc1ccccc1,i,5.95*,i,239.0%*,CHO-K1 ctr=-22.4;KCNQ1 pot spec=-13.8;KCNQ2 pot conf=34.5*;Kir21 spec=-16.7;KCNQ2 W236L pot=i
CCN(CC)c1ccc(NC(=S)NC(=O)c2ccco2)cc1,i,10.7*,i,203.5%*,CHO-K1 ctr=-14.3;KCNQ1 pot spec=-18.1;KCNQ2 pot conf=27.9*;Kir21 spec=-28.9;KCNQ2 W236L pot=i
N#CCCN1CCN(CCC#N)CC1,i,.,.,.,
Cc1cccc(CCNC(=O)COc2cc(=O)n(C)c3ccccc23)c1,i,.,.,.,
Cn1cnc([N+](=O)[O-])c1Oc1ccc2ccccc2c1,i,.,.,.,
COc1ccc(-c2csc(NC(=S)NC(=O)c3cccs3)n2)cc1Br,i,7.07*,i,70.0%*,CHO-K1 ctr=-5.1;KCNQ1 pot spec=-15.8;KCNQ2 pot conf=-1.9;Kir21 spec=-35.2
CCN1CCN(C(=O)c2cn(CCOC)c(=O)c3c2c2ccccc2n3C)CC1,i,0.06,.,.,
SMILES,KCNQ2 inh,KCNQ2 enhance,Kir21 confirm,HEK293 Tl flux,others
CCN1C(=S)N[C@@H](c2cccs2)C(C(=O)OC)=C1C,i,.,.,.,
Cn1c(-c2ccccc2)cnc1NCc1ccccc1,i,.,.,.,
O=C(NNC1=C(C(=O)C(F)(F)F)CCC1)c1ccccc1Cl,i,19.1*,i,i,CHO-K1 ctr=-8.2;KCNQ1 pot spec=-20.0;KCNQ2 pot conf=73.5*;Kir21 spec=-28.2;KCNQ2 W236L pot=i
O=C(NC(NC1CCS(=O)(=O)C1)C(=O)c1cccs1)c1ccccc1 (configuration not stated),i,.,.,.,
COc1ccc(C(=O)NC(=S)Nc2ccc(CN3CCOCC3)cc2)cc1OC,i,.,.,.,
Cc1ccnc(NC(=O)C23CC4CC(CC(C4)C2)C3)c1,i,9.66*,i,i,CHO-K1 ctr=-8.0;KCNQ1 pot spec=-12.9;KCNQ2 pot conf=32.9*;Kir21 spec=-18.1;KCNQ2 W236L pot=i
CCCCNCC#CCOc1cc(C)ccc1C(C)C,i,0.31,.,.,
CC1c2ccsc2CCN1S(=O)(=O)c1ccccc1 (configuration not stated),i,0.51,52.5%*,i,
O=C(O)C1C2CCC(O2)C1C(=O)Nc1ccc(OC(F)F)cc1 (configuration not stated),i,0.02,.,.,
COc1cc(NC(=O)c2ccccc2)c(OC)cc1Cl,i,.,.,.,
CN(C)C(=S)Oc1ccccc1-c1ccccc1OC(=S)N(C)C,i,1.44,.,.,
CC1=C(C(=O)O)N2C(=O)C(NC(=O)c3ccccc3Cl)C2SC1 (configuration not stated),i,12.6*,i,i,CHO-K1 ctr=4.5*;KCNQ1 pot spec=-23.5;KCNQ2 pot conf=-8.6;Kir21 spec=-32.1
CC1CCc2sc(C(=O)NNC(=S)NCC3CCCO3)cc2C1 (configuration not stated),i,0.02,.,.,
Cc1ccc(SCC(=O)OCC(=O)N(C)CC(=O)Nc2ccc(F)cc2)cc1C,i,7.03*,i,i,CHO-K1 ctr=10.4*;KCNQ1 pot spec=1.0*;KCNQ2 pot conf=-2.0;Kir21 spec=-34.9;KCNQ2 W236L pot=i
CCOc1cc(C2C(C(=O)OCC(C)C)=C(C)N=C3SCCC(=O)N32)ccc1OC(C)=O (configuration not stated),i,.,.,.,
Cc1ccc(N(CCC(=O)O)S(=O)(=O)c2ccccc2)cc1,i,0.81,.,.,
O=C(NN1C(=O)C2C3C=CC(C3)C2C1=O)c1ccncc1 (configuration not stated),i,0.29,.,.,
CC(=O)c1cc2c(cc1NC(=O)c1ccc(C)cc1)OCCO2,i,.,.,.,
Cc1cc(C)c(OCCCCNCc2ccccc2)c(Cl)c1,i,.,12.0%*,i,
Cc1ccccc1C(=O)OC1OC(=O)C(Cl)=C1N1CCOCC1 (configuration not stated),i,0.93,.,.,
CCOC(=O)Nc1c(O)ccc2oc(C)c(-c3ccccc3)c12,i,3.34,27.5%*,i,
CCC(NC(=S)NCc1ccc(F)cc1)c1ccccc1 (configuration not stated),i,1.3,57.5%*,62.5%*,
